High-throughput results deposited in PubChem by The Scripps Research Institute Molecular Screening Center.
GPR151 ag = human GPR151 activation; activation, % at 11.2 µM; Q8TDV0; PathHunter beta-arrestin GPR151 cells, luminescence; actives 1% (n = 650,000); in the data active = activation above about 4.9%;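 also: 0% = median of compound wells and 100% = cells with positive control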
Target sequence (Q8TDV0 whole entry, looked up): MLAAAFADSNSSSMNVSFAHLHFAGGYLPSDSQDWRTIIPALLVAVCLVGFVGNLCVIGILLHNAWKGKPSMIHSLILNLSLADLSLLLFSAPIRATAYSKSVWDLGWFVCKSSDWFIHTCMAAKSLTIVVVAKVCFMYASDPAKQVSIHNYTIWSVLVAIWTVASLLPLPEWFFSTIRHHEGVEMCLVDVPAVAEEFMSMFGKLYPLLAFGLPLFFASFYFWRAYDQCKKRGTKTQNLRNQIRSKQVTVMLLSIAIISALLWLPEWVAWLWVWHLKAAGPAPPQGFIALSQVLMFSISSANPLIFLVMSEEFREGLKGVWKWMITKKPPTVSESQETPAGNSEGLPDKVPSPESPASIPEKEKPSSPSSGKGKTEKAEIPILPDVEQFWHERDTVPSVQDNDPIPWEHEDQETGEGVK
MITF primary = human MITF inhibition, primary screen | AlphaScreen MITF homodimerization, bead proximity signal | actives 0.91% (n = 650,000) | O75030 | inhibition, % at 2.6 µM; in the data active = inhibition above about 50%;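 also: 0% = vehicle wells with protein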
TEAD-YAP inh = TEAD-YAP interaction inhibition. HEK-TIYL cells, TEAD-Gal4/YAP UAS-luciferase luminescence. inhibition, % at 9.12 µM. actives 1.4% (n = 640,000). AID 1259422; in the data active = inhibition above about 32%;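 also: 0% = median of test compound wells and 100% = reference inhibitor wells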
FBW7 activator = human FBW7 E3 ligase activation, primary screen. actives 0.13% (n = 650,000). AlphaScreen FBW7–phospho-cyclin E peptide binding, activator screen. normalized activity (activation), % at 26.1 µM. Q969H0; in the data active = normalized activity above about 1.9%;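 also: purified mutant Fbw7 with reduced substrate affinity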
Active calls of the source: *. This is a sample that favours compounds with a hit; in the whole collection about 3.5% have one here.

Results for O=C(NCc1ccc2c(c1)OCO2)c1cc(COc2ccc3ncccc3c2)on1 ?
GPR151 ag: 1; MITF primary: 4; TEAD-YAP inh: 35*; FBW7 activator: 0

What do the screens show for `CC(=O)C1=C(c2ccc(C3CCCCC3)cc2)N(C(C)=O)n2cnnc2S1`?
GPR151 ag: 2; MITF primary: -5; TEAD-YAP inh: 74*; FBW7 activator: 0

What do the screens show for `COc1ccc(/C=C2/SC(=Nc3ccc(F)cc3)NC2=O)c(OC)c1`?
GPR151 ag: 4; MITF primary: 7; TEAD-YAP inh: 42*; FBW7 activator: 0

What do the screens show for `c1ccc2[nH]c(CNc3nc(N4CCOCC4)nc4c3ncn4C3CCCCC3)nc2c1`?
GPR151 ag: 0; MITF primary: 0; TEAD-YAP inh: 74*; FBW7 activator: 0

How did Cc1cccc(NC(=O)CCC(=O)O)n1 do in these assays?
GPR151 ag: 0; MITF primary: -11; TEAD-YAP inh: -9; FBW7 activator: 0

How did C/C(=N\NC(N)=S)c1cc(Cl)sc1Cl do in these assays?
GPR151 ag: 0; MITF primary: 6; TEAD-YAP inh: 33*; FBW7 activator: 1

How did N#C/C(=C\c1ccc(OCC(=O)NCC2CCCO2)cc1)C(=O)NCCc1ccccc1 (stereo not drawn) do in these assays?
GPR151 ag: 0; MITF primary: 8; TEAD-YAP inh: 0; FBW7 activator: 2.0*

What do the screens show for `COc1ccc(C(=O)Nc2cc(Nc3ccccc3C(N)=O)ccn2)cc1`?
GPR151 ag: 0; MITF primary: 1; TEAD-YAP inh: 37*; FBW7 activator: 0

Results for CCOc1ccccc1C1CC(=O)NC(SCC(=O)OC)=C1C#N (stereo not drawn) ?
GPR151 ag: 0; MITF primary: 7; TEAD-YAP inh: 59*; FBW7 activator: 0

What do the screens show for `Oc1c(CN2CCN(c3cccc(C(F)(F)F)c3)CC2)cc(COCc2ccccc2)c2cccnc12`?
GPR151 ag: -1; MITF primary: 1; TEAD-YAP inh: 11; FBW7 activator: -1

Results for COc1ccccc1CNc1ccc(C(=O)Nc2ccc(C)c(F)c2)cc1[N+](=O)[O-] ?
GPR151 ag: 0; MITF primary: -2; TEAD-YAP inh: 1; FBW7 activator: 0

What do the screens show for `CCNC(=O)C(=O)N/N=C/c1cc([N+](=O)[O-])ccc1O`?
GPR151 ag: 1; MITF primary: 74*; TEAD-YAP inh: 5; FBW7 activator: -1

How did NC(=O)c1c(/N=c2\oc3ccccc3cc2C(=O)Nc2ccc(F)cc2)sc2c1CCCC2 do in these assays?
GPR151 ag: 2; MITF primary: -2; TEAD-YAP inh: -48; FBW7 activator: 0

How did COc1ccc(NC(=O)C2(N(Cc3ccco3)C(=O)Cc3nc(N)n[nH]3)CCCCC2)cc1 do in these assays?
GPR151 ag: -2; MITF primary: 23; TEAD-YAP inh: -8; FBW7 activator: 0

How did CCCCOc1ccc(C2CCCC(CCC)CC2)cc1 (stereo not drawn) do in these assays?
GPR151 ag: 0; MITF primary: 4; TEAD-YAP inh: -2; FBW7 activator: 0

How did CCCNc1cc(-c2cccs2)ncn1 do in these assays?
GPR151 ag: -2; MITF primary: 6; TEAD-YAP inh: -23; FBW7 activator: 0

What do the screens show for `CC1=CSC2=NC(=O)/C(=C/c3cc(C)n(-c4ccccc4F)c3C)C(=N)N12`?
GPR151 ag: 0; MITF primary: 29; TEAD-YAP inh: 52*; FBW7 activator: 0

What do the screens show for `COc1ccc(/C=C/c2cccc[n+]2C)c(OC)c1`?
GPR151 ag: 0; MITF primary: 25; TEAD-YAP inh: 15; FBW7 activator: 0

How did COc1ccc(-c2cc(C(=O)N/N=C\c3ccc(N(C)C)cc3)[nH]n2)cc1 do in these assays?
GPR151 ag: -1; MITF primary: 11; TEAD-YAP inh: 45*; FBW7 activator: 0

How did COc1cccc(CN(CCN(C)C)C(=O)Nc2ccc(-c3cn[nH]c3)cc2N(C)C)c1 do in these assays?
GPR151 ag: -1; MITF primary: 25; TEAD-YAP inh: 50*; FBW7 activator: 0

How did CCCC(C(=O)O)N1C(=O)c2ccccc2C1=O (stereo not drawn) do in these assays?
GPR151 ag: 0; MITF primary: -2; TEAD-YAP inh: 2; FBW7 activator: 0

Results for COC(=O)C(C)N1C(=O)S/C(=C/c2ccccc2OCc2ccc(C(=O)O)cc2)C1=O (stereo not drawn) ?
GPR151 ag: 3; MITF primary: -11; TEAD-YAP inh: -8; FBW7 activator: 0

Results for O=c1c2ccccc2c2ccccc2c(=O)n1-c1ccc(F)cc1 ?
GPR151 ag: -2; MITF primary: -3; TEAD-YAP inh: -6; FBW7 activator: 0

Results for COc1cc(C(Nc2ccccn2)c2ccc3cccnc3c2O)cc(Br)c1OC (stereo not drawn) ?
GPR151 ag: 0; MITF primary: 19; TEAD-YAP inh: 76*; FBW7 activator: 0

What do the screens show for `O=C1CCC(CCNCCOc2ccccc2)N1CCc1nc(-c2ccccc2)n[nH]1` (stereo not drawn)?
GPR151 ag: 0; MITF primary: -12; TEAD-YAP inh: -4; FBW7 activator: 0

What do the screens show for `Cc1cccc(N2CCN(C(=O)c3cc(S(=O)(=O)N4CCCC4)cn3C)CC2)c1C`?
GPR151 ag: -1; MITF primary: -12; TEAD-YAP inh: 58*; FBW7 activator: 0

How did CCSc1nnc2ccc(-c3ccc(F)cc3)nn12 do in these assays?
GPR151 ag: -1; MITF primary: 0; TEAD-YAP inh: -9; FBW7 activator: 0

What do the screens show for `CCOC(=O)CSC1=C(C#N)C(c2ccc(F)cc2)CC(=O)N1` (stereo not drawn)?
GPR151 ag: -2; MITF primary: 15; TEAD-YAP inh: 42*; FBW7 activator: 0

How did Cc1nc(N2CCCN(C)CC2)c2c(-c3cccs3)csc2n1 do in these assays?
GPR151 ag: -1; MITF primary: 33; TEAD-YAP inh: 4; FBW7 activator: 1

How did COc1cc(-c2noc(C3CCN(S(=O)(=O)c4ccccc4)CC3)n2)ccc1OC(C)C do in these assays?
GPR151 ag: 0; MITF primary: -3; TEAD-YAP inh: -3; FBW7 activator: 0

Results for COc1cccc(Nc2cc(C)nc3ccc(OC)cc23)c1 ?
GPR151 ag: 1; MITF primary: 29; TEAD-YAP inh: 8; FBW7 activator: 0

What do the screens show for `O=C(c1ccc([N+](=O)[O-])cc1)N1CCSC1c1ccc([N+](=O)[O-])cc1` (stereo not drawn)?
GPR151 ag: 2; MITF primary: 12; TEAD-YAP inh: -3; FBW7 activator: 0

How did CC1CCN(Cc2cc(Cn3ccnc3)c3cccnc3c2O)CC1 do in these assays?
GPR151 ag: 0; MITF primary: 110*; TEAD-YAP inh: 39*; FBW7 activator: -1

How did O=C(O)c1ccc(/C=N\NC(=O)C2COc3cc4ccccc4cc3O2)cc1 (stereo not drawn) do in these assays?
GPR151 ag: 3; MITF primary: -4; TEAD-YAP inh: -2; FBW7 activator: 0

What do the screens show for `CCCC(=O)N1CCN(c2ccc(NC(=O)c3ccc(Br)o3)cc2)CC1`?
GPR151 ag: -2; MITF primary: 2; TEAD-YAP inh: 60*; FBW7 activator: 0

Results for OC(CNc1ccccc1)CN1c2ccccc2Sc2ccccc21 (stereo not drawn) ?
GPR151 ag: 0; MITF primary: 9; TEAD-YAP inh: 0; FBW7 activator: 1
